Measurements taken from PubChem BioAssay (NCI).
This is part of a sample that, as a whole, favours compounds with a hit. Of some 79,000 tested, about 15% had one in any assay. Active and inactive are the calls of the source. Cut-off read from the data, not from the text of the source: active = growth inhibition above about 70%; inactive = the rest.

Legend:
[1] = NCI Yeast Anticancer Drug Screen. Data for the rad52 strain (AID 147);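 note: 0% = growth of vehicle-treated control cultures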; conditions: S. cerevisiae rad52 mutant growth inhibition, active compounds read high
Procedure, shortened: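 Genetically altered yeast (DNA damage repair defect) treated with compound; inhibition calculated relative to vehicle.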

[2] = NCI Yeast Anticancer Drug Screen. Data for the wt1 strain (AID 149);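 note: 0% = growth of vehicle-treated wt1 cultures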; conditions: S. cerevisiae wt1 strain (SPY 50644) growth inhibition, active compounds read high
Procedure, shortened: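 Yeast wt1 strain exposed to compounds; growth inhibition measured relative to vehicle-treated controls.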

[3] = NCI Yeast Anticancer Drug Screen. Data for the rad50EPP+ strain (AID 151);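 note: 0% = growth of vehicle-treated control cultures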; conditions: S. cerevisiae rad50 mutant strain, active compounds read high
Procedure, shortened: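 Strain rad50EPP+; compound exposure; % growth inhibition vs vehicle.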

[4] = NCI Yeast Anticancer Drug Screen. Data for the mgt1 strain (AID 153); conditions: S. cerevisiae mgt1 mutant growth inhibition, active compounds read high
Procedure, shortened: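 Read-out: yeast growth inhibition vs vehicle control. Strain mgt1, drawn from a panel altered in DNA damage repair or cell cycle control.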

[5] = NCI Yeast Anticancer Drug Screen. Data for the rad50 strain (AID 155);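 note: 0% = growth of vehicle-only cultures of the same strain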; conditions: S. cerevisiae rad50 strain growth inhibition, active compounds read high
Procedure, shortened: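 Yeast carrying a defined DNA repair defect were exposed to test compounds, and growth was compared with vehicle-treated controls to give percent inhibition.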

[6] = NCI Yeast Anticancer Drug Screen. Data for the mec2-1 strain (AID 157); conditions: S. cerevisiae mec2-1 strain, active compounds read high
Procedure, shortened: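 Cells of the genetically defined mec2-1 yeast strain are incubated with test compound. Inhibition of growth is calculated against vehicle-treated controls.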

[7] = NCI Yeast Anticancer Drug Screen. Data for the rad14 strain (AID 159);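 note: 0% = growth of vehicle-treated control cultures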; conditions: S. cerevisiae rad14 strain growth inhibition, active compounds read high
Procedure, shortened: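 Yeast cells carrying a defined DNA-repair defect were exposed to compounds, and growth inhibition was calculated relative to vehicle-treated control cultures.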

[8] = NCI Yeast Anticancer Drug Screen. Data for the sgs1 mgt1 strain (AID 161);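 note: 0% = growth of cultures given vehicle only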; conditions: S. cerevisiae sgs1 mgt1 strain, active compounds read high
Procedure, shortened: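 Read-out: growth inhibition vs vehicle controls. Cells: mutant yeast strain deficient in DNA damage repair.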

[9] = NCI Yeast Anticancer Drug Screen. Data for the CLN2oe strain (AID 163);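 note: 0% = growth of vehicle-only control cultures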; conditions: S. cerevisiae CLN2oe strain, active compounds read high
Procedure, shortened: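 Strain altered in cell-cycle control, incubated with compound; growth compared to solvent-treated controls.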

[10] = NCI Yeast Anticancer Drug Screen. Data for the cln2 rad14 strain (AID 165);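 note: 0% = growth equal to vehicle treated cultures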; conditions: S. cerevisiae cln2 rad14 strain, active compounds read high
Procedure, shortened: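 The screen exposed genetically defined yeast (cln2 rad14) to test compounds and scored growth inhibition relative to vehicle-treated controls.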

[11] = NCI Yeast Anticancer Drug Screen. Data for the bub3 strain (AID 167); conditions: S. cerevisiae bub3 mutant strain, active compounds read high
Procedure, shortened: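 Compounds were applied to a genetically altered yeast strain carrying a cell-cycle control defect. Growth inhibition was scored against vehicle-treated controls.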

[12] = NCI Yeast Anticancer Drug Screen. Data for the wt2 strain (AID 169);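 note: 0% = growth of vehicle-treated yeast cultures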; conditions: S. cerevisiae wt2 strain growth inhibition, active compounds read high
Procedure, shortened: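 Steps: yeast strain treated with compound; growth recorded; inhibition calculated relative to cultures given vehicle alone.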

[13] = NCI Yeast Anticancer Drug Screen. Data for the mlh1 strain (AID 171);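 note: 0% = growth of vehicle-treated control cultures of the same strain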; conditions: S. cerevisiae mlh1 strain growth inhibition, active compounds read high
Procedure, shortened: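 Yeast screen: mutant strain plus compound, growth scored against vehicle control wells.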

[14] = NCI Yeast Anticancer Drug Screen. Data for the sgs1 strain (AID 173);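 note: 0% = growth of vehicle-only control cultures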; conditions: S. cerevisiae sgs1 mutant, active compounds read high
Procedure, shortened: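 Inhibition of yeast growth served as the measure. The mutant strain was treated with each compound, and growth was normalised to cultures receiving vehicle alone.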

[15] = NCI Yeast Anticancer Drug Screen. Data for the mlh1 rad18 strain (AID 175); conditions: S. cerevisiae mlh1 rad18 strain growth inhibition, active compounds read high
Procedure, shortened: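 Compound-treated yeast growth, normalised to vehicle controls. Strain bears defined DNA repair mutations.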

[16] = NCI Yeast Anticancer Drug Screen. Data for the rad18 strain (AID 177); conditions: S. cerevisiae rad18 mutant growth inhibition, active compounds read high
Procedure, shortened: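 Inhibition values reflect reduced yeast growth compared with vehicle-treated controls, using a strain engineered with a DNA damage repair defect.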

[17] = at 5.0 µM (retest, dose inferred, filed as 0.5)
[18] = at 50.0 µM (retest, dose inferred, filed as 5.0)

Measured: growth inhibition

CC1=NN(c2cccc(Cl)c2)C(=O)C1
active: [5]; [17] 81% | [5]; [18] 99% | [6]; [17] 74% | [6]; [18] 100% | [15]; [17] 73% | [15]; [18] 100%
inactive: [1]; at 1.2 µM -33% | [1]; at 3.7 µM -33% | [1]; at 11.0 µM -22% | [1]; at 33.0 µM -16% | [1]; at 100.0 µM 14% | [2]; at 1.2 µM -13% | [2]; at 3.7 µM -36% | [2]; at 11.0 µM -22% | [2]; at 33.0 µM -2% | [2]; at 100.0 µM 28% | [3]; at 1.2 µM -65% | [3]; at 3.7 µM -50% | [3]; at 11.0 µM -38% | [3]; at 33.0 µM -27% | [3]; at 100.0 µM -26% | [4]; at 1.2 µM -21% | [4]; at 3.7 µM -44% | [4]; at 11.0 µM -40% | [4]; at 33.0 µM 8% | [4]; at 100.0 µM 63% | [5]; at 1.2 µM -47% | [5]; at 3.7 µM -54% | [5]; at 11.0 µM -61% | [5]; at 33.0 µM -44% | [5]; at 50.0 µM 43.4% | [5]; at 100.0 µM 28% | [6]; at 1.2 µM -35% | [6]; at 3.7 µM -27% | [6]; at 11.0 µM -5% | [6]; at 33.0 µM 8% | [6]; at 50.0 µM 56.1% | [6]; at 100.0 µM 32% | [7]; at 1.2 µM -4% | [7]; at 3.7 µM -21% | [7]; at 11.0 µM -22% | [7]; at 33.0 µM 3% | [7]; at 100.0 µM 36% | [8]; [17] -12% | [8]; [18] 56% | [8]; at 50.0 µM 55.9% | [9]; at 1.2 µM -26% | [9]; at 3.7 µM -4% | [9]; at 11.0 µM -1% | [9]; at 33.0 µM -15% | [9]; at 100.0 µM 20% | [10]; [17] 39% | [10]; [18] 62% | [10]; at 50.0 µM 27.2% | [11]; at 1.2 µM -42% | [11]; at 3.7 µM -33% | [11]; [17] 27% | [11]; at 11.0 µM -32% | [11]; at 33.0 µM -36% | [11]; [18] 33% | [11]; at 50.0 µM 57.1% | [11]; at 100.0 µM 29% | [12]; at 1.2 µM -31% | [12]; at 3.7 µM -28% | [12]; at 11.0 µM -15% | [12]; at 33.0 µM 8% | [12]; at 100.0 µM 51% | [13]; at 1.2 µM -13% | [13]; at 3.7 µM -20% | [13]; at 11.0 µM -16% | [13]; at 33.0 µM 2% | [13]; at 100.0 µM 56% | [14]; at 1.2 µM -27% | [14]; at 3.7 µM -22% | [14]; at 11.0 µM -11% | [14]; at 33.0 µM 4% | [14]; at 100.0 µM 50% | [15]; at 50.0 µM 44% | [16]; at 1.2 µM -47% | [16]; at 3.7 µM -34% | [16]; at 11.0 µM -22% | [16]; at 33.0 µM -20% | [16]; at 100.0 µM 8%

COC(=O)CCNc1c2ccccc2nc2cccc([N+](=O)[O-])c12
active: [1]; at 1.2 µM 97% | [1]; at 3.7 µM 97% | [1]; at 11.0 µM 97% | [1]; at 33.0 µM 98% | [1]; at 100.0 µM 98% | [2]; at 1.2 µM 79% | [2]; at 3.7 µM 87% | [2]; at 11.0 µM 96% | [2]; at 33.0 µM 97% | [2]; at 100.0 µM 97% | [3]; at 11.0 µM 80% | [3]; at 33.0 µM 93% | [3]; at 100.0 µM 97% | [4]; at 3.7 µM 74% | [4]; at 11.0 µM 87% | [4]; at 33.0 µM 97% | [4]; at 100.0 µM 97% | [5]; at 1.2 µM 95% | [5]; at 3.7 µM 95% | [5]; [17] 95% | [5]; at 11.0 µM 96% | [5]; at 33.0 µM 97% | [5]; [18] 98% | [5]; at 50.0 µM 86% | [5]; at 100.0 µM 97% | [6]; at 1.2 µM 97% | [6]; at 3.7 µM 97% | [6]; [17] 90% | [6]; at 11.0 µM 98% | [6]; at 33.0 µM 98% | [6]; [18] 99% | [6]; at 50.0 µM 91.3% | [6]; at 100.0 µM 98% | [7]; at 1.2 µM 99% | [7]; at 3.7 µM 99% | [7]; at 11.0 µM 99% | [7]; at 33.0 µM 99% | [7]; at 100.0 µM 99% | [8]; [17] 94% | [8]; [18] 98% | [8]; at 50.0 µM 81.2% | [9]; at 11.0 µM 89% | [9]; at 33.0 µM 96% | [9]; at 100.0 µM 98% | [10]; [17] 99% | [10]; [18] 99% | [10]; at 50.0 µM 89.4% | [11]; at 33.0 µM 96% | [11]; [18] 99% | [11]; at 50.0 µM 84% | [11]; at 100.0 µM 99% | [12]; at 11.0 µM 85% | [12]; at 33.0 µM 97% | [12]; at 100.0 µM 99% | [13]; at 1.2 µM 84% | [13]; at 3.7 µM 91% | [13]; at 11.0 µM 95% | [13]; at 33.0 µM 96% | [13]; at 100.0 µM 97% | [14]; at 1.2 µM 97% | [14]; at 3.7 µM 96% | [14]; at 11.0 µM 98% | [14]; at 33.0 µM 98% | [14]; at 100.0 µM 98% | [15]; [17] 96% | [15]; [18] 99% | [15]; at 50.0 µM 81.1%
inactive: [3]; at 1.2 µM 18% | [3]; at 3.7 µM 49% | [4]; at 1.2 µM 61% | [9]; at 1.2 µM 7% | [9]; at 3.7 µM 50% | [11]; at 1.2 µM -13% | [11]; at 3.7 µM 11% | [11]; [17] 10% | [11]; at 11.0 µM 66% | [12]; at 1.2 µM 5% | [12]; at 3.7 µM 27%
